From PubChem BioAssay
The source made the active and inactive calls.

Tests used:
Albumin (Bos taurus) = Albumin (Bos taurus) (UniProt P02769); assay: compounds binding labelled BSA control protein – biochemical, small-molecule microarray, Alexa647 label, 635/667 nm fluorescence, artefact control for SMM control protein annotation, profiling panel (AID 1118); conditions: BSA-A647 binding, fluorescence 635 nm, higher = more signal;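 also: score merges 667 nm emission intensity and signal-to-noise per printed compound spot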
Sequence of Albumin (Bos taurus) (P02769 whole entry, looked up): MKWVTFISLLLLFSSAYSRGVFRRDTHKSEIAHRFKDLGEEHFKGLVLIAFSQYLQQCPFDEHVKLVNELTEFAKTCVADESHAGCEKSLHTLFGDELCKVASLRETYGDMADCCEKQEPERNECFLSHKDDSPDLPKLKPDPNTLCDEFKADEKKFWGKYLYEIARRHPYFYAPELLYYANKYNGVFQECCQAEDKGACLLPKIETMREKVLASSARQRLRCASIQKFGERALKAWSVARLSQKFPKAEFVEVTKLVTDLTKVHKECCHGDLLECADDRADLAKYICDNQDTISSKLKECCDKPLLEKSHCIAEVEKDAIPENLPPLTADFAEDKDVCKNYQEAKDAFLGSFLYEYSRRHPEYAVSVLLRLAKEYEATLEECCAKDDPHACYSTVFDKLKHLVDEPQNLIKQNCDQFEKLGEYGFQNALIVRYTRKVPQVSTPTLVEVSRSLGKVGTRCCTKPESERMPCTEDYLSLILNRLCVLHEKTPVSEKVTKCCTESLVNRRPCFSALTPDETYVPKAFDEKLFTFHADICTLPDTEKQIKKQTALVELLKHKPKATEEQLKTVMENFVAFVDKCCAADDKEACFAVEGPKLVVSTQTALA

[1] = probe aXIP binding to arrayed compounds – biochemical, NeuroSMM set, 635/667 nm fluorescence, primary screen (AID 1119); conditions: small-molecule microarray, higher = more signal, called active from +8 up or from −8 down;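 also: probe is the protein aXip251-270 applied at 1 µg/mL to compound-printed slides; binding of probe to printed compounds measured as 667 nm fluorescence plus signal to noise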
[2] = probe aNOTCH3 binding on compound microarray – biochemical, small-molecule microarray, 635/667 nm fluorescence, primary screen (AID 1120); conditions: higher = more signal;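 also: probe is a biotin-tagged antibody raised against NOTCH3 rather than NOTCH3 protein; score merges spot fluorescence near 667 nm with spot signal to noise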
[3] = probe aNOTCH2 binding on compound microarray – biochemical, small-molecule microarray, 635/667 nm fluorescence, primary screen (AID 1121); conditions: higher = more signal;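 also: score merges feature fluorescence read at 667 nm with its signal to noise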
[4] = molecular target: Carbonic anhydrase 2 (Homo sapiens) (UniProt P00918); assay: compounds binding carbonic anhydrase 2 – biochemical, small-molecule microarray, Alexa647-labelled CAII, profiling panel (AID 1122); conditions: CAII-A647 binding fluorescence, higher = more signal
[5] = COS7 lysate on small-molecule microarray, probe aHis, 635 nm (AID 1123); conditions: COS7 cell lysate, fluorescence, higher = more signal;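 also: z-score combines 667nm fluorescence intensity with signal-to-noise per printed compound spot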
[6] = probe aLAP1 signal on lysate-treated microarray – cell lysate, small-molecule microarray, COS7 lysate, primary screen (AID 1124); conditions: probe aLAP1, fluorescence, higher = more signal;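 also: lysate comes from COS7 cells expressing LAP1 and is applied at 0.3 µg/mL; score merges spot fluorescence near 667 nm with signal-to-noise over triplicate slides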
Sam68 (KHDRBS1) = assay: compounds binding KHDRBS1 protein – biochemical, small-molecule microarray, 635 nm fluorescence, primary screen (AID 1125); conditions: higher = more signal;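 also: score merges 667 nm channel intensity with signal to noise over triplicate slides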
[7] = system: Chordin-like protein 2 (CHRDL2); assay: compounds binding chordin-like 2 – biochemical, small-molecule microarray, 635 nm fluorescence, primary screen (AID 1126); conditions: fluorescence 635 nm, higher = more signal;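 also: printed compound slides probed with Chrdl2 protein at 4 µg/mL for 1 h at 4 C; score merges 667 nm emission intensity with signal to noise over three replicate slides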
[8] = molecular target: Concanavalin-A (Canavalia ensiformis) (UniProt P02866); assay: compounds binding concanavalin A lectin – biochemical, small-molecule microarray, Alexa647 label, 635 nm, artefact control for SMM control protein annotation, primary screen (AID 1127); conditions: ConA-A647 binding fluorescence, higher = more signal;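 also: z combines 667 nm emission intensity with signal-to-noise across three replicate slides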
Sequence of Concanavalin-A (Canavalia ensiformis) (P02866 whole entry, looked up): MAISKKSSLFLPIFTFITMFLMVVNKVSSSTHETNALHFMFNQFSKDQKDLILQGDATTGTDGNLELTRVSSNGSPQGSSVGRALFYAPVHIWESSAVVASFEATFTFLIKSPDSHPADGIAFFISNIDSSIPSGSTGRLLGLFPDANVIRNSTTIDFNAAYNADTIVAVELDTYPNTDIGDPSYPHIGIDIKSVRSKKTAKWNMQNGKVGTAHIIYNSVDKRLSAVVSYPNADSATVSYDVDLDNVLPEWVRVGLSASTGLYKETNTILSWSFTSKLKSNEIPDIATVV

[9] = compounds binding Alexa647 anti-His antibody – biochemical, small-molecule microarray, 635 nm fluorescence, artefact control for SMM control protein annotation, primary screen (AID 1128); conditions: higher = more signal;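 also: score merges feature fluorescence with signal-to-noise for each printed compound spot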
[10] = system: Human papillomavirus type 1a E7 protein (residues 1-88); assay: HPV1a E7 small-molecule binders, primary screen, biochemical, small-molecule microarray, residues 1-88, 635 nm (AID 1129); conditions: small-molecule microarray binding, fluorescence 635 nm; higher = more signal
[11] = molecular target: Focal adhesion kinase 1 (Homo sapiens) (UniProt Q05397); assay: PTK2 protein binding on printed compound slides – biochemical, small-molecule microarray, 635/667 nm fluorescence, BSA, DTT, primary screen (AID 1130); conditions: 635 nm fluorescence, higher = more signal;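 also: composite of spot emission at 667 nm and signal to noise over triplicate slides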
Sequence of Focal adhesion kinase 1 (Homo sapiens) (Q05397 whole entry, looked up): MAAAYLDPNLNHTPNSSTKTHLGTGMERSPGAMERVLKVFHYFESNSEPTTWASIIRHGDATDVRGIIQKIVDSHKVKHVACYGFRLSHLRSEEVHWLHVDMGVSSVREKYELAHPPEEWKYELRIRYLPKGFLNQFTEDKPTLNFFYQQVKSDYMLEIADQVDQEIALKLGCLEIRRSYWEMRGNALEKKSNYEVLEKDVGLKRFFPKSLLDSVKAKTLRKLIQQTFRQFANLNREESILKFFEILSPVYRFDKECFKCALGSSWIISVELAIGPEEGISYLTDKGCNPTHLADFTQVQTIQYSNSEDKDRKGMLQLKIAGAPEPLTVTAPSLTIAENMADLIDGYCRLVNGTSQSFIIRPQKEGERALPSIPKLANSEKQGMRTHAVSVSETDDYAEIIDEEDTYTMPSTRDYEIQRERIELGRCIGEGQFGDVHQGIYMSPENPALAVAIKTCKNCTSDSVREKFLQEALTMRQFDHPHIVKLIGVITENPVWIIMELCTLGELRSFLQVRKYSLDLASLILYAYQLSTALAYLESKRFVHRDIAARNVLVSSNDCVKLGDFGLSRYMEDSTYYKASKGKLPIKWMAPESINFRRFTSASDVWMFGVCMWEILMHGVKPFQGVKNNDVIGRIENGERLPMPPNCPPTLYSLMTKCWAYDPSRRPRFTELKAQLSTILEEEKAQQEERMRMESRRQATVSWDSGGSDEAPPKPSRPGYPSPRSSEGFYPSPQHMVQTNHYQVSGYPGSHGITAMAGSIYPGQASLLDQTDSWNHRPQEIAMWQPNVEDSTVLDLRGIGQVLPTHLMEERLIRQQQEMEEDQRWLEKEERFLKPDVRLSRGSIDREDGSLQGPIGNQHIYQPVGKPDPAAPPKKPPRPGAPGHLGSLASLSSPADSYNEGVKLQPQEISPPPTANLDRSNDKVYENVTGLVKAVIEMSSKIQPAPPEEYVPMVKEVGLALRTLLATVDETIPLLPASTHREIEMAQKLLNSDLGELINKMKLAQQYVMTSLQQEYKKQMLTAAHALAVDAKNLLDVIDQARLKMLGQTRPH

[12] = system: Fibrinogen (Alexa647-labelled); assay: Alexa647-fibrinogen binding to printed small molecules – biochemical, small-molecule microarray, 635/667 nm fluorescence, artefact control for SMM control-protein annotation, profiling panel (AID 1131); conditions: fibrinogen-A647 binding fluorescence, higher = more signal;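 also: z-score merges 667 nm fluorescence with per-spot signal-to-noise over triplicate slides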
[13] = molecular target: Follistatin (Homo sapiens) (UniProt P19883); assay: FST protein binding to printed compounds – biochemical, small-molecule microarray, 635/667 nm fluorescence, primary screen (AID 1132); conditions: 635 nm fluorescence, higher = more signal
Sequence of Follistatin (Homo sapiens) (P19883 whole entry, looked up): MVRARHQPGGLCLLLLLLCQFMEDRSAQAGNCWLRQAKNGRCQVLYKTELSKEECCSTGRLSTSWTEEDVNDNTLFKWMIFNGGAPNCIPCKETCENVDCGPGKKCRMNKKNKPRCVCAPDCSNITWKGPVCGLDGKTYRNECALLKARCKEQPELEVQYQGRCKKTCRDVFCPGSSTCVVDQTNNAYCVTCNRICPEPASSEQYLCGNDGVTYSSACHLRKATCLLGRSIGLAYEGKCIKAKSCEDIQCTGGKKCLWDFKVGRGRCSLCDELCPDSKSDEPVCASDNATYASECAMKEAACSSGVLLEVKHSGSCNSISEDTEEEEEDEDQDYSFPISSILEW

[14] = molecular target: Fibroblast growth factor 2 (Homo sapiens) (UniProt P09038); assay: basic fibroblast growth factor binding to printed compounds – biochemical, small-molecule microarray, 635/667 nm fluorescence, primary screen (AID 1133); conditions: FGF2, fluorescence 635/667, higher = more signal
Sequence of Fibroblast growth factor 2 (Homo sapiens) (P09038 whole entry, looked up): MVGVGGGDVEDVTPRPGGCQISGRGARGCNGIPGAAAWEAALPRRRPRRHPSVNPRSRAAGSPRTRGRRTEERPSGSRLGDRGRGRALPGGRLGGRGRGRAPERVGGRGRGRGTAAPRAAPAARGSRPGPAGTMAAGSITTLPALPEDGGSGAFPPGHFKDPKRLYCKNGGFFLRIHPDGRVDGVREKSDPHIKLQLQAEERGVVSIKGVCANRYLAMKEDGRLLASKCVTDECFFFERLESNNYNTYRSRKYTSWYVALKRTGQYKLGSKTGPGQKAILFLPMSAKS

[15] = JC-1 mitochondrial potential readout, lung cancer cells – cell-based, A549, JC-1 fluorescence, basal, 24 h, 100 nL, profiling panel (AID 1138); conditions: higher = more signal;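 also: A549 lung adenocarcinoma cells under basal conditions with no added stimulus; test concentration not given here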
Lefty1 = Lefty1 protein binding to printed compounds – biochemical, small-molecule microarray, 635/667 nm fluorescence, primary screen (AID 1139); conditions: fluorescence 635/667, higher = more signal
[16] = system: wheat germ agglutinin (Triticum aestivum), Alexa647-labelled; assay: Alexa647-WGA lectin binding to printed small molecules – biochemical, small-molecule microarray, 635/667 nm fluorescence, artefact control for SMM control-protein annotation, profiling panel (AID 1140); conditions: WGA-A647 binding, 635 nm fluorescence, higher = more signal;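 also: score merges 667 nm feature emission with signal to noise over triplicate slides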
[17] = molecular target: Luciferin 4-monooxygenase (Photinus pyralis) (UniProt P08659); assay: inhibition of purified Photinus pyralis luciferase – biochemical, luminescence, purified enzyme, 2006 set, primary screen (AID 1141); conditions: purified firefly luciferase, SteadyGlo luminescence, 30 min; higher = more signal, called active from +8 up or from −8 down;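 also: cell-free assay with purified firefly luciferase at 100 ng per well in PBS; test concentration not given here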
Sequence of Luciferin 4-monooxygenase (Photinus pyralis) (P08659 whole entry, looked up): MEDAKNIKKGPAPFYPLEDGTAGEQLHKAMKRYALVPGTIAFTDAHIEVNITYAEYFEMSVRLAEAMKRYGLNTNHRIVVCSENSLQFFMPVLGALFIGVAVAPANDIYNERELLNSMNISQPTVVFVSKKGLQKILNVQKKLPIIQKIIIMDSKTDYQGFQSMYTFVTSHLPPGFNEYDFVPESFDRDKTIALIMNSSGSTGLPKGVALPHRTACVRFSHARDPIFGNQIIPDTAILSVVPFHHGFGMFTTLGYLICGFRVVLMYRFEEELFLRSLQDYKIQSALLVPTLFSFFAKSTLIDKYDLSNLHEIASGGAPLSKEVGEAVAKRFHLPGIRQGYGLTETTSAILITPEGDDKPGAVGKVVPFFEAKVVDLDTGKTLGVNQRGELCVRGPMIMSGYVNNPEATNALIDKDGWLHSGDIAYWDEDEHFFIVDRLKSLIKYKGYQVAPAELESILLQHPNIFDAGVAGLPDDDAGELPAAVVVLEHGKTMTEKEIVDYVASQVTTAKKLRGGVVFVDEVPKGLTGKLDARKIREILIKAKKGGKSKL

| Compound | composite z-score (Albumin (Bos taurus)) | composite Z-score [1] | composite z-score [2] | composite z-score [3] | composite z-score [4] | composite z-score [5] | composite z-score [6] | composite z-score (Sam68 (KHDRBS1)) | composite z-score [7] | composite z-score [8] | composite z-score [9] | composite z-score [10] | composite z-score [11] | composite z-score [12] | composite z-score [13] | composite z-score [14] | z-score [15] | composite z-score (Lefty1) | composite z-score [16] | z-score [17] |
| --- | --- | --- | --- | --- | --- | --- | --- | --- | --- | --- | --- | --- | --- | --- | --- | --- | --- | --- | --- | --- |
| COc1ccc([Si](C)(C)[C@@H]2[C@@H](CC(=O)N3Cc4ccccc4C[C@H]3CO)O[C@]3(C(=O)N(C)c4ccccc43)[C@H]2C)cc1 | 0.63 | 1.22 (inactive) | 0.215 | 0.014 | 0.723 | 0.475 | -0.0284 | 1.3 | 1.13 | 1.17 | 1.94 | 1.17 | 0.0712 | 0.855 | 1.52 | 1.68 | 0.0779 | 1.57 | 1.02 | -0.497 (inactive) |
| O=C1OCCC/C=C\[C@H]2OC34C=CCN(CCN5CCOCC5)C(=O)[C@H]3N(CCCCCCO)C(=O)[C@@H]4C12 (stereo not given in full) | 0.719 | 1.02 (inactive) | -0.0947 | -0.144 | 0.867 | 0.817 | 1.57 | 0.184 | -0.394 | -0.324 | 3.45 | 0.167 | -0.447 | -0.613 | -0.318 | -0.25 | 1.13 | 0.337 | 0.33 | -1.05 (inactive) |
| NCCCCCNC(=O)[C@@H]1C[C@@H]2C(=O)NCC(=O)N2[C@@H]1c1cccc(OCCO)c1 | 0.411 | 0.401 (inactive) | 0.154 | -0.0366 | 0.443 | 0.506 | 0.954 | 1.32 | 0.788 | 1.17 | 2.23 | 1.16 | 0.551 | 0.47 | 1.45 | 1.17 | -0.552 | 1.55 | 0.951 | -0.637 (inactive) |
| C[C@]1(C(=O)NC2CC2)c2ccccc2C(=O)N(Cc2ccccc2)[C@H]1c1ccc(CO)cc1 | -1.91 | -0.504 (inactive) | -0.337 | -0.105 | 0.168 | -0.163 | 0.11 | -0.958 | -0.771 | -1.21 | -1.12 | -1.29 | 0.874 | -2.17 | -0.271 | -0.517 | -0.153 | -1.5 | -1.15 | -0.347 (inactive) |
| COC(=O)c1c(CC[C@@H](CO)NC(=O)N2CCC[C@H]2Cn2cc(Cc3ccccc3)nn2)oc(C(C)=O)c1C(=O)OC | 0.0832 | -0.413 (inactive) | 0.233 | -0.133 | 0.643 | 1.33 | 0.381 | 0.694 | 0.668 | 0.488 | -0.0636 | 0.485 | 0.397 | -0.522 | 0.613 | 0.147 | -0.58 | 0.824 | 0.541 | 1.15 (inactive) |
| C=C(COC)/C(=C/C[C@H](OC(C)=O)c1ccc(OCCO)cc1)c1cc(C(=O)OC)ccc1OC | -0.115 | 0.835 (inactive) | 0.0642 | -0.107 | 0.622 | 0.685 | -0.0565 | 1.07 | 0.501 | 0.519 | 0.544 | 1.07 | 0.514 | 0.436 | 1.35 | 1.67 | 2.8 | 1.66 | 0.395 | -1.71 (inactive) |
| C=CCN1Cc2ccccc2[C@H]2OC(c3ccc(OCCCO)cc3)=N[C@@]2(CC=C)C1=O | -0.405 | 0.911 (inactive) | 0.133 | 0.007 | 0.418 | 2.78 | 0.373 | 1.31 | 1.39 | 0.85 | 2.47 | 1.23 | 1.12 | 0.59 | 1.54 | 1.87 | 1.33 | 0.834 | 0.619 | -0.107 (inactive) |
| CCCCCCCCCCC(O)C1C=CC2C(=O)N(C)C(=O)C2N1Nc1ccc([N+](=O)[O-])cc1[N+](=O)[O-] (stereo not given) | 0.884 | 0.423 (inactive) | 0.0668 | 0.0807 | 0.589 | 2.32 | 0.141 | 1.11 | -0.0731 | 1.14 | 1.38 | 1.21 | 0.851 | 0.949 | 0.0686 | -0.597 | 1.68 | -0.524 | 1 | 0.581 (inactive) |
| CN(C)C(=O)C1N=C(c2ccc(OCCCO)cc2)N(c2ccccc2)O1 (stereo not given) | 0.0877 | 0.794 (inactive) | 0.147 | 0.0674 | 0.846 | 1.15 | 0.502 | 1.32 | 0.267 | 0.988 | 1.33 | 1.13 | 0.268 | 0.598 | 1.35 | 1.8 | 0.936 | 1.29 | 0.586 | -14.9 (active) |
| C=C[C@@H](COC(C)=O)N(C(=O)OC(C)(C)C)S(=O)(=O)c1ccc(Br)cc1 | 0.321 | 0.388 (inactive) | 0.0494 | -0.0401 | 0.646 | 0.155 | -0.101 | 0.827 | 1.4 | 1.12 | 1.5 | 0.966 | 0.233 | 0.741 | 1.53 | 1.89 | 0.307 | 1.65 | 1.1 | -0.149 (inactive) |
| CCOC(=O)C[C@H]1[C@H](OC(=O)Cc2ccc3c(c2)OCO3)[C@@H](NC(=O)Cc2ccc(OC)cc2)c2cc(OCCCO)ccc2N1C(=O)c1ccc2ccccc2n1 | 0.857 | -0.802 (inactive) | -0.0768 | -0.11 | 0.154 | 1.15 | 0.199 | 0.489 | 0.276 | -0.533 | 0.0036 | 0.383 | -0.345 | 0.172 | 0.147 | 0.211 | 2.69 | 0.168 | -0.119 | -1.7 (inactive) |
